In publication PMC7672089, “Two nuclear effectors of the rice blast fungus modulate host immunity via transcriptional reprogramming”:

Target: T1, MoHTR1 (Magnaporthe oryzae, UniProt Q2KEJ2 20-198)
T1 sequence: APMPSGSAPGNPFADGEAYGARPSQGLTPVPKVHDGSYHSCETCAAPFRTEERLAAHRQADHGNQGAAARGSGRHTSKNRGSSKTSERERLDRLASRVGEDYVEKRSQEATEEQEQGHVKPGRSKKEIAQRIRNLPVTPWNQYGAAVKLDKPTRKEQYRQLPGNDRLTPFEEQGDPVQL
Test: array; high values mean tight binding
Conditions: protein: recombinant; tags: DsRed; 6xHis (pET-32a vector); dsDNA, one strand shown

**Q.** With CTCTAATC as the sequence, how does the binding signal read?
**A.** 21800 a.u.

**Q.** CAATCTCC was tested. Which binding signal did it give?
**A.** 20800 a.u.

**Q.** With CAATCCTC as the sequence, how does the binding signal read?
**A.** 20100 a.u.

**Q.** CCTCCTCC was tested. Which binding signal did it give?
**A.** 21700 a.u.

**Q.** Which binding signal does the source give for TCAATCTC here?
**A.** 23900 a.u.

**Q.** With CCATACAC as the sequence, how does the binding signal read?
**A.** 14100 a.u.

**Q.** Which binding signal does the source give for CTCATACC here?
**A.** 25600 a.u.

**Q.** CCTCCACC was tested. Which binding signal did it give?
**A.** 23900 a.u.

**Q.** How did the binding signal turn out when TCTCAATC was run?
**A.** 24100 a.u.

**Q.** For CTTCAATC, which binding signal is on record?
**A.** 21100 a.u.

**Q.** How did the binding signal turn out when CTCAACTC was run?
**A.** 24700 a.u.

**Q.** With AACTCTCC as the sequence, how does the binding signal read?
**A.** 21600 a.u.

**Q.** CCAACTCC was tested. Which binding signal did it give?
**A.** 20800 a.u.

**Q.** How did the binding signal turn out when TCCAATCC was run?
**A.** 22900 a.u.

**Q.** With CCTCAATC as the sequence, how does the binding signal read?
**A.** 19700 a.u.

**Q.** How did the binding signal turn out when AACTCCTC was run?
**A.** 22100 a.u.

**Q.** With CCACCTCC as the sequence, how does the binding signal read?
**A.** 24000 a.u.

**Q.** With CTAACTCC as the sequence, how does the binding signal read?
**A.** 22500 a.u.

**Q.** Which binding signal does the source give for CCGCCACC here?
**A.** 13400 a.u.

**Q.** CTCCAACC was tested. Which binding signal did it give?
**A.** 14800 a.u.

**Q.** How did the binding signal turn out when CAATCTTC was run?
**A.** 27900 a.u.

**Q.** How did the binding signal turn out when CATACTCC was run?
**A.** 19100 a.u.

Target: T2, MoHTR2 (Magnaporthe oryzae, UniProt G5EHQ6 19-110)
T2 sequence: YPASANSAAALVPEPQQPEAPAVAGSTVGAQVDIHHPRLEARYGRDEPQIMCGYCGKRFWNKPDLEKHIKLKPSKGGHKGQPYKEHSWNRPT
Test: array; high values mean tight binding
Conditions: protein: recombinant; tags: DsRed; 6xHis (pET-32a vector); dsDNA, one strand shown

**Q.** How did the binding signal turn out when CCTCCTCC was run?
**A.** 10800 a.u.

**Q.** Which binding signal does the source give for CCTCCACC here?
**A.** 11600 a.u.

**Q.** How did the binding signal turn out when CATACCTC was run?
**A.** 8490 a.u.

**Q.** With CCACCTCC as the sequence, how does the binding signal read?
**A.** 11800 a.u.

**Q.** Which binding signal does the source give for CCGCCTCC here?
**A.** 8800 a.u.

**Q.** CCTCCGCC was tested. Which binding signal did it give?
**A.** 9500 a.u.
